Test results taken from PubChem BioAssay (EPA / NIEHS).
The source made the active and inactive calls. How the source made its calls: active means hit-call score of the fitted dose curve at least 0.9, where 1 is the maximum; inactive means score below 0.9.

How the values were obtained:
[1] = ATG_E_Box_CIS: Attagene CIS-FACTORIAL HepG2 Assay for human Enhancer Box (E-box) (AID 2282936); settings: HepG2 E-box cis-reporter transcription, actives raise or lower the signal
Procedure, shortened: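 E-box-driven reporter transcripts measured in transiently transfected HepG2 after 24 h exposure: RNA reverse-transcribed, PCR-amplified, fluorescently labelled, digested and resolved by capillary electrophoresis. Gain or loss relative to DMSO.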

[2] = ATG_M_61_CIS: Attagene CIS-FACTORIAL HepG2 Assay for M61 Transcription Factor (Internal Marker) (AID 2282937); settings: HepG2 Attagene CIS-FACTORIAL M61 internal marker reporter; actives raise or lower the signal
Procedure, shortened: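 Cells were transfected with reporter units under cis-regulatory promoters, treated with chemicals for 24 h, then lysed for RNA. Reporter transcripts were quantified by RT-PCR and capillary electrophoresis, and activity was fitted bidirectionally against DMSO.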

[3] = ATG_EGR_CIS: Attagene CIS-FACTORIAL HepG2 Assay for human Early Growth Response 1 (EGR1) (AID 2282938); settings: HepG2 Attagene CIS-FACTORIAL EGR reporter mRNA; actives raise or lower the signal
Procedure, shortened: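 Endogenous TF activity in HepG2 liver cells was gauged through cis-promoter reporter constructs transiently transfected. After 24 h dosing, reporter mRNA was quantified by RT-PCR and capillary electrophoresis, and curves fitted in both directions versus DMSO.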

[4] = ATG_M_19_CIS: Attagene CIS-FACTORIAL HepG2 Assay for M19 Transcription Factor (Internal Marker) (AID 2282939); settings: HepG2 Attagene CIS-FACTORIAL M19 internal marker reporter; actives raise or lower the signal
Procedure, shortened: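 Transfect HepG2 with MRTU reporter library → dose chemical, 24 h → isolate total RNA, reverse-transcribe with oligo(dT) → PCR, 6-FAM label, HpaI cut (2 h, 37 C) → capillary electrophoresis. Bidirectional fit vs DMSO.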

[5] = target: Hepatocyte nuclear factor 3-beta (Homo sapiens) (UniProt Q9Y261); assay: ATG_FoxA2_CIS: Attagene CIS-FACTORIAL HepG2 Assay for human Forkhead box A2 (FOXA2) (AID 2282942); settings: HepG2 cis-reporter transcription factor activity, 24 h; actives raise or lower the signal
Procedure, shortened: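 Endogenous transcription factor activity was read in HepG2 cells carrying transiently transfected cis-promoter reporter units. After 24 h dosing, reporter mRNA was quantified by RT-PCR and capillary electrophoresis, and values fitted bidirectionally versus DMSO.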

[6] = ATG_GATA_CIS: Attagene CIS-FACTORIAL HepG2 Assay for human GATA Binding Protein (AID 2282944); settings: HepG2 GATA cis-element reporter, Attagene multiplex mRNA; actives raise or lower the signal
Procedure, shortened: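 Transient MRTU transfection, HepG2, 24 h compound exposure. Total RNA → oligo(dT) RT → PCR → 6-FAM primer extension → HpaI cut → CE. Bidirectional fit vs DMSO.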

[7] = ATG_GLI_CIS: Attagene CIS-FACTORIAL HepG2 Assay for human Zinc Finger Protein GLI1 (AID 2282945); settings: HepG2, Attagene cis-factorial reporter mRNA, GLI element; actives raise or lower the signal
Procedure, shortened: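 Bidirectional curve fits relative to DMSO, using reporter mRNA levels from RT-PCR plus capillary electrophoresis. Cells were HepG2 transiently carrying cis-regulated reporter constructs, harvested 24 h after dosing.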

[8] = ATG_ISRE_CIS: Attagene CIS-FACTORIAL HepG2 Assay for human Interferon Regulatory Factor 1 (IRF1) binding to an Interferon-Stimulated Response Element (ISRE) (AID 2282948); settings: HepG2 ISRE cis-reporter (Attagene), mRNA transcription readout; actives raise or lower the signal
Procedure, shortened: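 Uses HepG2 liver cells transfected with cis-regulated reporters and measures mRNA 24 h post-dosing through RT-PCR, primer-extension labelling and capillary electrophoresis, with DMSO as negative control.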

[9] = ATG_M_32_CIS: Attagene CIS-FACTORIAL HepG2 Assay for M32 Transcription Factor (Internal Marker) (AID 2282949); settings: HepG2 Attagene cis-factorial M32 reporter, mRNA; actives raise or lower the signal;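 further: background control marker of the multiplexed CIS panel rather than a real target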
Procedure, shortened: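 HepG2 human liver cells transiently transfected with cis-promoter-driven multiple reporter transcription units, dosed 24 h. Reporter mRNA quantified by RT-PCR, FAM-labelled primer extension, HpaI digest and capillary electrophoresis; bidirectional fit versus DMSO baseline.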

[10] = ATG_M_06_CIS: Attagene CIS-FACTORIAL HepG2 Assay for M06 Transcription Factor (Internal Marker) (AID 2282950); settings: HepG2 Attagene CIS-FACTORIAL M06 internal marker reporter; actives raise or lower the signal
Procedure, shortened: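 Read-out is fluorescence of labelled reporter cDNA fragments resolved by capillary electrophoresis after RT-PCR. Cells: HepG2 carrying transfected cis-promoter reporter units, treated 24 h. Gain or loss of signal fitted relative to DMSO.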

[11] = target: Hepatocyte nuclear factor 6 (Homo sapiens) (UniProt Q9UBC0); assay: ATG_HNF6_CIS: Attagene CIS-FACTORIAL HepG2 Assay for human Hepatocyte Nuclear Factor 6 (HNF6) (AID 2282952); settings: HepG2 Attagene cis-factorial HNF6 reporter transcription; actives raise or lower the signal
Procedure, shortened: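 First, HepG2 cells were transfected with the multiplexed cis reporter library and dosed with chemical for 24 h. Next, RNA was reverse-transcribed, PCR-amplified and fluorescently labelled. Finally, HpaI-digested fragments were read by capillary electrophoresis.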

[12] = ATG_MRE_CIS: Attagene CIS-FACTORIAL HepG2 Assay for human Metal Responsive Element (MRE) (AID 2282954); settings: HepG2 MRE cis-reporter transcription, Attagene multiplex; actives raise or lower the signal
Procedure, shortened: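 Endogenous MRE-dependent transcription read as reporter mRNA in transiently transfected human HepG2 cells at 24 h. RNA reverse-transcribed, PCR-amplified, labelled and resolved by capillary electrophoresis; gain or loss relative to DMSO.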

[13] = ATG_ERE_CIS: Attagene CIS-FACTORIAL HepG2 Assay for Estrogen Response Element (ERE) (AID 2282940); settings: HepG2 ERE cis-reporter, Attagene RNA transcript; actives raise or lower the signal
Procedure, shortened: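 Transient MRTU transfection of human HepG2; cis-element promoters; 24 h dosing; total RNA → RT (oligo dT) → PCR → 6-FAM primer extension → HpaI digest → CE fluorescence. Bidirectional fit, DMSO baseline.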

[14] = ATG_FoxO_CIS: Attagene CIS-FACTORIAL HepG2 Assay for human Forkhead box O (FoxO) (AID 2282943); settings: HepG2 Attagene cis-reporter, FoxO element, mRNA; actives raise or lower the signal
Procedure, shortened: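 HepG2, transient MRTU transfection (cis element, endogenous TFs). Dose 24 h. TriZol RNA → oligo(dT) RT → PCR → 6-FAM primer extension → HpaI cut → CE. Gain/loss vs DMSO.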

[15] = target: Bile acid receptor (Homo sapiens) (UniProt Q96RI1); assay: ATG_IR1_CIS: Attagene CIS-FACTORIAL HepG2 Assay for human Nuclear Receptor Subfamily 1 Group H Member 4 (NR1H4), IR1 submotif (AID 2282946); settings: IR1 reporter transcription, actives raise or lower the signal
Procedure, shortened: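 HepG2 cells transiently transfected with multiplexed cis-element reporter units read endogenous transcription factor activity. After 24 h compound exposure, reporter mRNA was quantified by RT-PCR, fluorescent labelling, HpaI digestion and capillary electrophoresis; bidirectional fitting versus DMSO baseline.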

[16] = ATG_GRE_CIS: Attagene CIS-FACTORIAL HepG2 Assay for human Glucocorticoid Response Elements (GRE) (AID 2282947); settings: HepG2 GRE cis-reporter, Attagene multiplex mRNA; actives raise or lower the signal
Procedure, shortened: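 Reporter transcripts read by RT-PCR with capillary electrophoresis fluorescence after a 24 h chemical exposure of HepG2 cells transiently transfected with multiple cis-element reporter units. Gain or loss fitted against DMSO.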

[17] = target: Hypoxia-inducible factor 1-alpha (Homo sapiens) (UniProt Q16665); assay: ATG_HIF1a_CIS: Attagene CIS-FACTORIAL HepG2 Assay for human Hypoxia Inducible Factor 1 (HIF1A) (AID 2282951); settings: HepG2 Attagene cis-factorial HIF1a reporter transcription; actives raise or lower the signal
Procedure, shortened: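 Measures endogenous transcription-factor activity through cis-regulated reporter mRNA in HepG2. Cells dosed 24 h; transcripts quantified by RT-PCR with 6-FAM-labelled products separated by capillary electrophoresis; DMSO serves as negative control.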

[18] = ATG_PBREM_CIS: Attagene CIS-FACTORIAL HepG2 Assay for human Phenobarbital-responsive Enhancer Module (PBREM) (AID 2282955); settings: HepG2 PBREM cis-reporter, Attagene multiplexed transcription; actives raise or lower the signal
Procedure, shortened: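 Fluorescence of labelled reporter cDNA fragments, resolved by capillary electrophoresis, gives mRNA induction in transfected HepG2 cells treated for 24 h; DMSO serves as negative control and baseline.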

[19] = ATG_Ets_CIS: Attagene CIS-FACTORIAL HepG2 Assay for human Erythroblast Transformation Specific (ETS) (AID 2282941); settings: HepG2 ETS cis-reporter transcription, actives raise or lower the signal
Procedure, shortened: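 Bidirectional fit versus DMSO of reporter mRNA signal, detected by RT-PCR and capillary electrophoresis in HepG2 cells transiently transfected with cis-element reporters and dosed 24 h.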

[20] = target: Heat shock factor protein 1 (Homo sapiens) (UniProt Q00613); assay: ATG_HSE_CIS: Attagene CIS-FACTORIAL HepG2 Assay for human Heat Shock Transcription Factor 1 (HSE) (AID 2282953); settings: HepG2 HSE cis-reporter, Attagene RNA transcription; actives raise or lower the signal
Procedure, shortened: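 HepG2, transient MRTU transfection, cis-promoter reporters (endogenous TF activity). 24 h compound. RNA → oligo(dT) RT → PCR → 6-FAM primer extension → HpaI cut → CE. Bidirectional fit vs DMSO.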

Chain of Hepatocyte nuclear factor 3-beta (Homo sapiens) (Q9Y261 whole entry, looked up): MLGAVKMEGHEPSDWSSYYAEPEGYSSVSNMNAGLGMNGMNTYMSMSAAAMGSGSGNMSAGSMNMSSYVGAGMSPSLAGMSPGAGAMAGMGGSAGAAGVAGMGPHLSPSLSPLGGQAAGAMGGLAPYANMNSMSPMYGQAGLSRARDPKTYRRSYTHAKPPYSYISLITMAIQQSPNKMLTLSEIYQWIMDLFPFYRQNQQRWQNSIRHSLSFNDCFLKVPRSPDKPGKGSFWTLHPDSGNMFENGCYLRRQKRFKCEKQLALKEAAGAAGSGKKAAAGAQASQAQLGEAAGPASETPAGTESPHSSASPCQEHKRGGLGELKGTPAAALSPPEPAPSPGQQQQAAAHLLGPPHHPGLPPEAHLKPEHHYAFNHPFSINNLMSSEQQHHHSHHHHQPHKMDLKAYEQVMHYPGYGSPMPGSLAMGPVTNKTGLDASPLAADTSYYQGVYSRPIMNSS
Chain of Hypoxia-inducible factor 1-alpha (Homo sapiens) (Q16665 whole entry, looked up): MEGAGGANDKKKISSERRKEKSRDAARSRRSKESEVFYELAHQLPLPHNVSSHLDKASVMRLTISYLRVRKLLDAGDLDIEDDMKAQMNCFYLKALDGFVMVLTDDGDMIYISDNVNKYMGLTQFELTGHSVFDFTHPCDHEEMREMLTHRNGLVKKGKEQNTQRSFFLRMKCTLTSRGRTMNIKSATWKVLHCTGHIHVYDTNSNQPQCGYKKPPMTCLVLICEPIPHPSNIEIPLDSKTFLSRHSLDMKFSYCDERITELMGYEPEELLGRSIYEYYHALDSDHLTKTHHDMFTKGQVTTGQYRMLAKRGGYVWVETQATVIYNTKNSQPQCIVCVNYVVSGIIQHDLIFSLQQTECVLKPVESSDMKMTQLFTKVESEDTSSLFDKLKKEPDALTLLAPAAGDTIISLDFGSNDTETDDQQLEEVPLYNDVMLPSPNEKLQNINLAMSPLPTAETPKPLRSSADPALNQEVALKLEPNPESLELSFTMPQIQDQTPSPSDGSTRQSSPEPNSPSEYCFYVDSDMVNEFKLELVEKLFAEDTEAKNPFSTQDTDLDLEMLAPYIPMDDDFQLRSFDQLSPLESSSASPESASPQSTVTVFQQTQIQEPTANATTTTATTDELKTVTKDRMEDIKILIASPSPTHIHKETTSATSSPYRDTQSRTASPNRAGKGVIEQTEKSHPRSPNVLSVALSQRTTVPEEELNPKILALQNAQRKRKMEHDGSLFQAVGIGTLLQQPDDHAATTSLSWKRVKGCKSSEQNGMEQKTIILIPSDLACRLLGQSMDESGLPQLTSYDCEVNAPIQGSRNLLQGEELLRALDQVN
Chain of Bile acid receptor (Homo sapiens) (Q96RI1 whole entry, looked up): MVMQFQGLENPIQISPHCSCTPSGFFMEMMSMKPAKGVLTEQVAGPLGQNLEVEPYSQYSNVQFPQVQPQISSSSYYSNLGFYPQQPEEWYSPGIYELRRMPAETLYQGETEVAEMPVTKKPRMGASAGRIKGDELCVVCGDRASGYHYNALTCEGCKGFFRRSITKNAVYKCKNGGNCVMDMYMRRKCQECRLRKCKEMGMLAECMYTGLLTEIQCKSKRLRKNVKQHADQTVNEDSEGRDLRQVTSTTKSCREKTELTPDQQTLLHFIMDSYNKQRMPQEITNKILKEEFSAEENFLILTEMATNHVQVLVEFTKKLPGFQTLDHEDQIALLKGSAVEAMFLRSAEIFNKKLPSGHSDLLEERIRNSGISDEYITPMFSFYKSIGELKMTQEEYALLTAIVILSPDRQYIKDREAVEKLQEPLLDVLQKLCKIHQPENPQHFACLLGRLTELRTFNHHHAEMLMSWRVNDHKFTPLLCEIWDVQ
Chain of Hepatocyte nuclear factor 6 (Homo sapiens) (Q9UBC0 whole entry, looked up, the tested form may be a part): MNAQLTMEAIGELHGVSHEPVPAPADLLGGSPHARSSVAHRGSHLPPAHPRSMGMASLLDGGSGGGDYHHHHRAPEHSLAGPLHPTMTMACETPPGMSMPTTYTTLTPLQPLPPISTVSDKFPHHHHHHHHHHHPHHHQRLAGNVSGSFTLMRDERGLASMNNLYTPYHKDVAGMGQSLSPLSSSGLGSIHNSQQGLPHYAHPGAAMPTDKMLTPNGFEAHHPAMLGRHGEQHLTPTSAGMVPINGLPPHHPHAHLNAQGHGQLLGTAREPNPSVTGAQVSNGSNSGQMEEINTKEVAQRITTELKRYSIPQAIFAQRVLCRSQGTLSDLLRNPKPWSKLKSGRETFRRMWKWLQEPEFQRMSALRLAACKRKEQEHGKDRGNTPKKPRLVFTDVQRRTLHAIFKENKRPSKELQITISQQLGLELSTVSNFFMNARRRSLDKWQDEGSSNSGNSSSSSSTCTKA
Chain of Heat shock factor protein 1 (Homo sapiens) (Q00613 whole entry, looked up): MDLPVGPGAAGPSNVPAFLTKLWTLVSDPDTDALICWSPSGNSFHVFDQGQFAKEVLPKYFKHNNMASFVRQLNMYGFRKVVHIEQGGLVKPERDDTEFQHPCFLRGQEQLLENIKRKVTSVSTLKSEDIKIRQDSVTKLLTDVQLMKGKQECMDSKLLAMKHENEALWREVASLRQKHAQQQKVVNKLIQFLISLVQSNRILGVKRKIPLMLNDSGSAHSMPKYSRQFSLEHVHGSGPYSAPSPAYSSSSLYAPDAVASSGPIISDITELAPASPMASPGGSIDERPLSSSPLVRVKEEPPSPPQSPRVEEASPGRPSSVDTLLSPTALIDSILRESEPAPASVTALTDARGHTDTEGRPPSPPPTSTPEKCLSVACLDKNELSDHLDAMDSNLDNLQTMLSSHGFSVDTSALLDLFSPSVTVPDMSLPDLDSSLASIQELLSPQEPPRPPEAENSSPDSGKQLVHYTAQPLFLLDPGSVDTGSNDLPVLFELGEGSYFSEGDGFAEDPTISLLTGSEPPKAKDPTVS

CN(C)[C@@H]1C(=O)C(C(N)=O)=C(O)[C@@]2(O)C(=O)C3=C(O)c4c(O)cccc4[C@@](C)(O)[C@H]3[C@H](O)[C@@H]12
outcome [1]: inactive
outcome [2]: inactive
outcome [3]: inactive
outcome [4]: inactive
outcome [5]: inactive
outcome [6]: inactive
outcome [7]: inactive
outcome [8]: inactive
outcome [9]: inactive
outcome [10]: inactive
outcome [11]: inactive
outcome [12]: inactive

CNC(=O)Oc1cccc2c1OC(C)(C)O2
outcome [1]: inactive
outcome [2]: inactive
outcome [3]: inactive
outcome [4]: inactive
AC50 [13]: 29.5 µM (active)
outcome [5]: inactive
outcome [14]: inactive
outcome [6]: inactive
outcome [7]: inactive
outcome [15]: inactive
outcome [16]: inactive
outcome [8]: inactive
outcome [10]: inactive
outcome [17]: inactive
outcome [11]: inactive
AC50 [12]: 67.7 µM (active)
outcome [18]: inactive

CCNc1nc(Cl)nc(NC(C)(C)C#N)n1
outcome [1]: inactive
outcome [2]: inactive
outcome [3]: inactive
outcome [4]: inactive
outcome [5]: inactive
outcome [6]: inactive
outcome [7]: inactive
outcome [16]: inactive
outcome [8]: inactive
outcome [10]: inactive
outcome [17]: inactive
outcome [11]: inactive
outcome [12]: inactive
outcome [18]: inactive

CSc1nnc(C(C)(C)C)c(=O)n1N
outcome [1]: inactive
outcome [2]: inactive
outcome [3]: inactive
outcome [4]: inactive
outcome [19]: inactive
outcome [5]: inactive
outcome [6]: inactive
outcome [7]: inactive
outcome [15]: inactive
outcome [16]: inactive
outcome [8]: inactive
outcome [10]: inactive
outcome [17]: inactive
outcome [11]: inactive
outcome [12]: inactive
outcome [18]: inactive

CCCCN(CC)c1c([N+](=O)[O-])cc(C(F)(F)F)cc1[N+](=O)[O-]
outcome [1]: inactive
outcome [2]: inactive
outcome [3]: inactive
outcome [4]: inactive
outcome [5]: inactive
outcome [14]: inactive
outcome [6]: inactive
outcome [7]: inactive
outcome [16]: inactive
outcome [8]: inactive
outcome [10]: inactive
outcome [17]: inactive
outcome [11]: inactive
outcome [12]: inactive
AC50 [18]: 14.9 µM (active)

Nc1nc(N)nc(NC2CC2)n1
outcome [1]: inactive
outcome [2]: inactive
outcome [3]: inactive
outcome [4]: inactive
outcome [5]: inactive
outcome [14]: inactive
outcome [6]: inactive
outcome [7]: inactive
outcome [15]: inactive
outcome [16]: inactive
outcome [8]: inactive
outcome [10]: inactive
outcome [17]: inactive
outcome [11]: inactive
outcome [12]: inactive

CCCCSP(=O)(SCCCC)SCCCC
AC50 [1]: 56.5 µM (active)
outcome [2]: inactive
outcome [3]: inactive
outcome [4]: inactive
outcome [19]: inactive
outcome [5]: inactive
AC50 [6]: 81.2 µM (active)
AC50 [7]: 79.8 µM (active)
outcome [15]: inactive
AC50 [16]: 50 µM (active)
AC50 [8]: 58.6 µM (active)
AC50 [9]: 77.9 µM (active)
outcome [10]: inactive
outcome [17]: inactive
outcome [11]: inactive
outcome [20]: inactive
AC50 [12]: 23.4 µM (active)
AC50 [18]: 50 µM (active)

CCCSP(=O)(OCC)Oc1ccc(Br)cc1Cl (configuration not stated)
outcome [1]: inactive
outcome [2]: inactive
outcome [3]: inactive
outcome [4]: inactive
outcome [5]: inactive
outcome [6]: inactive
outcome [7]: inactive
outcome [15]: inactive
outcome [8]: inactive
outcome [10]: inactive
outcome [17]: inactive
outcome [11]: inactive
outcome [20]: inactive
outcome [12]: inactive
outcome [18]: inactive
